Tests used:
Experiment in all cases: log2 ratio of Biotin-Ahx-Ub-VS probe labelling (fragment/DMSO); higher = less target engagement (more negative = stronger competition), active = hit call of the paper (q ≤ 0.05, log2 ratio ≤ -1)
Conditions in all cases: compound concentration: 200 uM; treatment time: 3 h
OTUD6B = molecular target: T1, OTUD6B (UniProt Q8N6M0)
T1 sequence (whole entry): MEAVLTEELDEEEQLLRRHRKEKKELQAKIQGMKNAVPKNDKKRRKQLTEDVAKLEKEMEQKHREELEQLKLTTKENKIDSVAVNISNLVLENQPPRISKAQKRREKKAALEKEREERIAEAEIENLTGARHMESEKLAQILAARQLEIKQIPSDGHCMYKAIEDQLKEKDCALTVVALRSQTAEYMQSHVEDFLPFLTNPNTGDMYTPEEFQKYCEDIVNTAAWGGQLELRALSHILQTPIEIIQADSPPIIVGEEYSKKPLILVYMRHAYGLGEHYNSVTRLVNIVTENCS
Outline: (§1)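 Labelling with Biotin-Ahx-Ub-VS (0.5 µM final, 1 h) followed a 3 h triplicate treatment of HEK293T lysate (495 µg per sample, Tris/CHAPS/IGEPAL buffer with protease inhibitors) with fragment at 200 µM or vehicle. Labelled DUBs were NeutrAvidin-enriched, digested with LysC and trypsin, and run by diaPASEF LC-MS/MS. The values, average log2 fragment/vehicle ratios by unpaired t-test, come from global-median-normalised Spectronaut label-free quantities. Proteins with ≥2 unique peptides were used.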

OTUD7B = molecular target: T2, OTUD7B (UniProt Q6GQQ9)
T2 sequence (whole entry): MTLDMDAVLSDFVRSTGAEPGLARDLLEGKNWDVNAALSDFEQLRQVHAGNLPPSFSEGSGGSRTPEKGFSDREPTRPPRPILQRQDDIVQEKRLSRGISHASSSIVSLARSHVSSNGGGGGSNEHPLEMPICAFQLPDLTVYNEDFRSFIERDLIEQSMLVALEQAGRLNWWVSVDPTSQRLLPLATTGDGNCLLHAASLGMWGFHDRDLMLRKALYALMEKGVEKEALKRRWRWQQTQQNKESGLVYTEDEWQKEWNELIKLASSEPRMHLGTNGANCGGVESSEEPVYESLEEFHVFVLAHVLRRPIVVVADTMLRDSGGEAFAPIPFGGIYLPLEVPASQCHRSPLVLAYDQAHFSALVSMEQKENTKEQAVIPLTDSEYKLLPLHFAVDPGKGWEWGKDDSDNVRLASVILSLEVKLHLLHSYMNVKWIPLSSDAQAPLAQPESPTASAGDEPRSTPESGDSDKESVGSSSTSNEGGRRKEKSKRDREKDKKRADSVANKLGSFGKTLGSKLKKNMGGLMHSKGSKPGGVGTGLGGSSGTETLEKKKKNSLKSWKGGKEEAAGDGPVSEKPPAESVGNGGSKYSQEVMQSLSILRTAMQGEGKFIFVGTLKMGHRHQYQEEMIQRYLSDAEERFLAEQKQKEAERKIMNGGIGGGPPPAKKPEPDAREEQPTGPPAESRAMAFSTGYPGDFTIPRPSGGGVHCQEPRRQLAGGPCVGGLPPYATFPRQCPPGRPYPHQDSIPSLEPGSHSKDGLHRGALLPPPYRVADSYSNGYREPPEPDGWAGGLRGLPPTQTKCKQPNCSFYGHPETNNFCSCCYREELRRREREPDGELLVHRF
Outline: as §1

PRPF8 = PRPF8 (UniProt Q6P2Q9)
Outline: as §1

PSMD7 = molecular target: T3, PSMD7 (UniProt P51665)
T3 sequence (whole entry): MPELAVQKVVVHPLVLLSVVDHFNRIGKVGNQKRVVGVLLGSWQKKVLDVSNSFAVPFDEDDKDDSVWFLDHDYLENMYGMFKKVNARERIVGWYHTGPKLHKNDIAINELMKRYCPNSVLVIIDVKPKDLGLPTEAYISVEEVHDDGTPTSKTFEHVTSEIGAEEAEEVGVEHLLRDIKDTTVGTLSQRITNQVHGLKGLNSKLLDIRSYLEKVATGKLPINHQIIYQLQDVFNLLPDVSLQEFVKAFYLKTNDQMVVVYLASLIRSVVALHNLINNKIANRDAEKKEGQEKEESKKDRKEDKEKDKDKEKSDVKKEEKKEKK
Outline: as §1

UCHL1 = UCHL1 (UniProt P09936)
Sequence of UCHL1 (P09936 whole entry, looked up): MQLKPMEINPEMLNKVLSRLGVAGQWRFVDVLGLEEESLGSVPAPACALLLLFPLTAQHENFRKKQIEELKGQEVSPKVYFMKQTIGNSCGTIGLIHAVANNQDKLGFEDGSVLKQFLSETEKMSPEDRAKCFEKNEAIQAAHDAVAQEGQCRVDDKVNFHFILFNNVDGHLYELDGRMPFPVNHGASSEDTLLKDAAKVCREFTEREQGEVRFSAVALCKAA
Outline: as §1

UCHL3 = molecular target: T4, UCHL3 (UniProt P15374)
T4 sequence (whole entry): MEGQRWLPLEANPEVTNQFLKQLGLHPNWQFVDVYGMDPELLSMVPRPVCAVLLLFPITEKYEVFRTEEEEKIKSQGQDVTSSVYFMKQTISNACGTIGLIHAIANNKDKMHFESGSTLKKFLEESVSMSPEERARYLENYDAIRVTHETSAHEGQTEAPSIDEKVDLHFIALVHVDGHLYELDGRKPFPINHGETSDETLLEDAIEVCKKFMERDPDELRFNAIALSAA
Outline: as §1

UCHL5 = molecular target: T5, UCHL5 (UniProt Q9Y5K5)
T5 sequence (whole entry): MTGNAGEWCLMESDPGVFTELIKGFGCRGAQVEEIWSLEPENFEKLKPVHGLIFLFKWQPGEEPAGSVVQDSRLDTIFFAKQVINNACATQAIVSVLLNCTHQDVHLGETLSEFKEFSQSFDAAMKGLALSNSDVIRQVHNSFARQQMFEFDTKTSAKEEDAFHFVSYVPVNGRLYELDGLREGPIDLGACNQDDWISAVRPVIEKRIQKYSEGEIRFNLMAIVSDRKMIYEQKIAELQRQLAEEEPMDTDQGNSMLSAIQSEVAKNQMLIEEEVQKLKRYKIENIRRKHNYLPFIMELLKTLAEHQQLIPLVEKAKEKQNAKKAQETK
Outline: as §1

USP10 = USP10 (UniProt Q14694)
Sequence of USP10 (Q14694 whole entry): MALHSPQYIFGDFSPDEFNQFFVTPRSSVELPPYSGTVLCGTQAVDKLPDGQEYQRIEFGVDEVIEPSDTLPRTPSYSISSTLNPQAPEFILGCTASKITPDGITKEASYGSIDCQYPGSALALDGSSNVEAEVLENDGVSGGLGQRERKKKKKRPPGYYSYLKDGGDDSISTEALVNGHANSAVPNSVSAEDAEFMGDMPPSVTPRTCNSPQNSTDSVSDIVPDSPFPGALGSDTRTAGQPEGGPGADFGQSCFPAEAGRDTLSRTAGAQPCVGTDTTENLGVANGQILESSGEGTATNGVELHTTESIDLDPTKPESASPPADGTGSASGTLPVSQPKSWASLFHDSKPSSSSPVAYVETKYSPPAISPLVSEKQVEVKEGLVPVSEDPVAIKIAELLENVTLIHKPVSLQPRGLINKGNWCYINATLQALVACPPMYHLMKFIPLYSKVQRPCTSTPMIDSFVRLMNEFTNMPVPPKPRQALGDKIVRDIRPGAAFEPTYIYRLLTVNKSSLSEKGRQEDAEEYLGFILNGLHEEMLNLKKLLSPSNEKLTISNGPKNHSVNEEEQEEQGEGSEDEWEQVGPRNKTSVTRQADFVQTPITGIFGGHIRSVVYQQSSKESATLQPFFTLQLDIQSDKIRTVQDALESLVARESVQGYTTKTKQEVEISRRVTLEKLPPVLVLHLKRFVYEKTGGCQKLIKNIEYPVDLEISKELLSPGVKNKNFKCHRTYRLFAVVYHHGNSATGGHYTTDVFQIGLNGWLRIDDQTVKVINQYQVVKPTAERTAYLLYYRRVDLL
Outline: as §1

USP15 = molecular target: T6, USP15 (UniProt Q9Y4E8)
T6 sequence (whole entry): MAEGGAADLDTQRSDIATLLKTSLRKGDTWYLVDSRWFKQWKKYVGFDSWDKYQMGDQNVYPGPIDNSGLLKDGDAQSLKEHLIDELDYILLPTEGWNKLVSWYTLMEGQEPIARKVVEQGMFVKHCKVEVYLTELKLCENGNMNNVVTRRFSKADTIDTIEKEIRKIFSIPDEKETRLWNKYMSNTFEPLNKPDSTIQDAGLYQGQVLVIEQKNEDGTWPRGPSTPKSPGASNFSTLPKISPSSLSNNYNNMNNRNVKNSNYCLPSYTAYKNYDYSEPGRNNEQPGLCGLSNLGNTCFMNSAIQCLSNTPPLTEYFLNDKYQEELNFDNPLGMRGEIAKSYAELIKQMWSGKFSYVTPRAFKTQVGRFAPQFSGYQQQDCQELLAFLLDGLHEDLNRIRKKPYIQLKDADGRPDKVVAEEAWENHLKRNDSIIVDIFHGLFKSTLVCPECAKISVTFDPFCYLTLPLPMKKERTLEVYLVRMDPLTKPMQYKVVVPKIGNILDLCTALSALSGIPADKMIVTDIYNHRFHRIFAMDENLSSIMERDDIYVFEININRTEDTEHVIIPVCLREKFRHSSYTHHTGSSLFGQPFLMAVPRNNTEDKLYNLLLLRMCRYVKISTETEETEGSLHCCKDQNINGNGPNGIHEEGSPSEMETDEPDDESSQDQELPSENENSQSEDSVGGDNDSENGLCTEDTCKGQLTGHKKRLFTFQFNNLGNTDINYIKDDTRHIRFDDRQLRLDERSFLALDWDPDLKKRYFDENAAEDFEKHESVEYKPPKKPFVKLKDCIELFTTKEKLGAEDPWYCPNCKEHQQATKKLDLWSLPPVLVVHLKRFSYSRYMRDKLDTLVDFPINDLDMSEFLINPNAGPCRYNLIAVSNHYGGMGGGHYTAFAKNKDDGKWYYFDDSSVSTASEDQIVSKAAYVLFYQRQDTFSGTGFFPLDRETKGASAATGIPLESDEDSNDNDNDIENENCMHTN
Outline: as §1

USP16 = USP16 (UniProt Q9Y5T5)
Sequence of USP16 (Q9Y5T5 whole entry, looked up): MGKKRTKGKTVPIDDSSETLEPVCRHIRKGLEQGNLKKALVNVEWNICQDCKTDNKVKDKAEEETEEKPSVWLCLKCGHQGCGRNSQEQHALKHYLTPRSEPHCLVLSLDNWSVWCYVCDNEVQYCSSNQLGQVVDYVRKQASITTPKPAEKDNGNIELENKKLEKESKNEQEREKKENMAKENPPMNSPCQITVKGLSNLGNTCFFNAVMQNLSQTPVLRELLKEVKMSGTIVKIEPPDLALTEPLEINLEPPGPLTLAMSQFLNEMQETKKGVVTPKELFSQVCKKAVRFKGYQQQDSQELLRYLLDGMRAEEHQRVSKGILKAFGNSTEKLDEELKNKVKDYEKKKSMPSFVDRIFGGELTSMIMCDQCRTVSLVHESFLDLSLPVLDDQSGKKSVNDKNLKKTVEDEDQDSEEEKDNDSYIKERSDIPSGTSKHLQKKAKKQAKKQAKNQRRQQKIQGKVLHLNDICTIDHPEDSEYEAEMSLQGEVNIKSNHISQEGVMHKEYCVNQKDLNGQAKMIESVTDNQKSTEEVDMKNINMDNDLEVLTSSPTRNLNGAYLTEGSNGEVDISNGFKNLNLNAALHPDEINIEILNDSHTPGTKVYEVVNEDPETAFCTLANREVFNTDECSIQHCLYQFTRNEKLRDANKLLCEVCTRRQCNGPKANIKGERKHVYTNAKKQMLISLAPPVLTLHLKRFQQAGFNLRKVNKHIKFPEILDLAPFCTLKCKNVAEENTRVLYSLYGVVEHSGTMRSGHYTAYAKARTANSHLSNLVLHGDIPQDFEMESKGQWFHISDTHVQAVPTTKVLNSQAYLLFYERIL
Outline: as §1

Measured: log2 ratio of Biotin-Ahx-Ub-VS probe labelling

O=C(CCl)N1CCC[C@@H]1c1ccon1
inactive: OTUD6B -0.245 | OTUD7B -0.356 | PRPF8 0.0558 | PSMD7 -0.283 | UCHL3 0.0429 | UCHL5 -0.401 | USP10 -0.0611 | USP15 -0.228 | USP16 -0.0988
active: UCHL1 -1.49
